Data on 11 compounds can be found in PubChem BioAssay (EPA / NIEHS).

Experiment [1] deals with guinea pig Sigma Receptor, Non-selective Binding, SIGMAR1 (gene 100135589) (UniProt Q60492). As to the kind of experiment: NVS_OR_gSIGMA_NonSelective: NovaScreen (NVS) Nuclear Receptor Binding Assay for guinea pig Sigma Receptor, Non-selective Binding (AID 2283367). The method in brief: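 gp brain membr., radioligand displacement, 1 h, filtration + scint. counting; DMSO = baseline; 25 uM x2 primary, conc.-response confirm.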

For experiment [2], the system named is guinea pig Dopamine Transporter (DAT), gene 100714898. As to the kind of experiment: NVS_TR_gDAT: NovaScreen (NVS) Transporter Assay for guinea pig Dopamine Transporter (DAT) (AID 2283369).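 Note: active compounds lower bound radioligand signal relative to DMSO.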 Put shortly:
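Scintillation counts of filter-retained radioligand report binding to guinea pig striatal membranes after 2 h. Activity scored as signal loss relative to DMSO, first at 25 uM in duplicate, then in concentration series to 50 uM.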

The target in experiment [3] is human Serotonin Transporter (SERT), SLC6A4 (gene 6532) (UniProt P31645). Briefly: NVS_TR_hSERT: NovaScreen (NVS) Transporter Assay for human Serotonin Transporter (SERT) (AID 2283372). Put shortly:
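Radioligand binding to native SERT in human platelet membranes, read by filter-based scintillation counting 1 h after dosing. Primary screen in duplicate at 25 uM; actives followed up in concentration series; loss of signal versus DMSO baseline.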

Experiment [4] deals with rat Norepinephrine Transporter (NET), gene 83511. As to the kind of experiment: NVS_TR_rNET: NovaScreen (NVS) Transporter Assay for rat Norepinephrine Transporter (NET) (AID 2283373). Put shortly:
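Rat forebrain membranes; radioligand binding measured by filter-based scintillation counting 1 hour after dosing. Loss of specific binding versus DMSO baseline scored; primary screen in duplicate at 25 uM, actives followed up in concentration series.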

For experiment [5], the target named is human Dopamine Transporter (DAT), SLC6A3 (gene 6531) (UniProt Q01959). Briefly: NVS_TR_hDAT: NovaScreen (NVS) Transporter Assay for human Dopamine Transporter (DAT) (AID 2283374).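 Note: activity means loss of bound radioligand signal relative to DMSO.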 Put shortly: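 Test chemicals were first screened in duplicate at 25 uM, with actives retested as concentration series. Displacement of a specific radioligand from cell-free human dopamine transporter was measured after 1 h by filtration and scintillation counting.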

For experiment [6], the target named is rat Serotonin Transporter (SERT), Slc6a4 (gene 25553) (UniProt P31652). As to the kind of experiment: NVS_TR_rSERT: NovaScreen (NVS) Transporter Assay for rat Serotonin Transporter (SERT) (AID 2283375). The method in brief:
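Filtration-based radiodetection quantified loss of specific radioligand binding in rat forebrain membranes after 1 hour of chemical exposure, relative to DMSO. Chemicals were first tested in duplicate at 25 uM.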

Experiment [7] has as its target human Norepinephrine Transporter (NET), SLC6A2 (gene 6530) (UniProt P23975). As to the kind of experiment: NVS_TR_hNET: NovaScreen (NVS) Transporter Assay for human Norepinephrine Transporter (NET) (AID 2283377).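 For AC50: displacement of radioligand from human NET seen as loss of scintillation signal.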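 Note: cell-free membrane protein extracted from CHO cells expressing human NET.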 The method in brief:
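Scintillation counts of filter-retained radioligand served as the readout, taken 1 h post-dosing in a cell-free CHO-derived system. Test chemicals ran first at 25 uM in duplicate; confirmed hits were retested across concentrations.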

In experiment [8] the target is human Adenosine Transporter (Adot), SLC29A1 (gene 2030) (UniProt Q99808). As to the kind of experiment: NVS_TR_hAdoT: NovaScreen (NVS) Transporter Assay for human Adenosine Transporter (Adot) (AID 2283368). The method in brief: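 U937-derived membranes, cell-free radioligand binding, filter scintillation 1 h after dosing. 25 uM duplicate screen; hits (e.g. 30% inhibition) run in concentration-response up to 50 uM; loss of signal versus DMSO.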

Experiment [9] deals with Peroxisome proliferator-activated receptor gamma (Homo sapiens) (UniProt P37231). Briefly: NVS_NR_hPPARg: NovaScreen (NVS) Nuclear Receptor Binding Assay for human Peroxisome Proliferator-activated Receptor gamma (PPARg) (AID 2283370). Put shortly:
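Chemicals were tested first in duplicate at 25 uM, then in concentration series if active. Binding to cell-free PPARg protein was measured by fluorescence polarization after 2 h, with loss of signal scored against DMSO.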

Experiment [10] has as its target rat Androgen Receptor (AR), Ar (gene 24208) (UniProt P15207). As to the kind of experiment: NVS_NR_rAR: NovaScreen (NVS) Nuclear Receptor Binding Assay for rat Androgen Receptor (AR) (AID 2283366). Put shortly:
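Cell-free radioligand binding on extracts of prostate from testosterone-pretreated rats, read by filter-based scintillation counting 18 h after dosing. Loss of bound signal fitted positively versus DMSO; primary screen in duplicate at 25 uM, actives followed up in concentration series.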

Structures are written as SMILES. Inconclusive results are not listed. Calls of active or inactive are those of the source. Rule for the calls: active = hit-call score of the fitted dose curve at least 0.9, where 1 is the maximum; inconclusive = response in the unintended direction; inactive = score below 0.9.

Sequence of human Adenosine Transporter (Adot), SLC29A1 (gene 2030) (Q99808 whole entry, looked up): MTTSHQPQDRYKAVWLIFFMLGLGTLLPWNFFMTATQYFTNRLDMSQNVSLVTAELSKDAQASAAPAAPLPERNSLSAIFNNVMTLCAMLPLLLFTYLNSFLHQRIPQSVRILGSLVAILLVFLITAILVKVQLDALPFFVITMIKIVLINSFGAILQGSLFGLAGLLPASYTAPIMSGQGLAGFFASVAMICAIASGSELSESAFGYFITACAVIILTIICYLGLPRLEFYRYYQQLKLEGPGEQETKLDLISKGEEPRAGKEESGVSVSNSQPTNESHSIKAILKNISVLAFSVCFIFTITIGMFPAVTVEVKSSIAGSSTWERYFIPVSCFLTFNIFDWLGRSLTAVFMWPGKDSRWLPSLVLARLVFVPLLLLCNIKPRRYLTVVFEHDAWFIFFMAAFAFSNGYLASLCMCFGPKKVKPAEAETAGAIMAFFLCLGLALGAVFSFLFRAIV
Sequence of Peroxisome proliferator-activated receptor gamma (Homo sapiens) (P37231 whole entry, looked up): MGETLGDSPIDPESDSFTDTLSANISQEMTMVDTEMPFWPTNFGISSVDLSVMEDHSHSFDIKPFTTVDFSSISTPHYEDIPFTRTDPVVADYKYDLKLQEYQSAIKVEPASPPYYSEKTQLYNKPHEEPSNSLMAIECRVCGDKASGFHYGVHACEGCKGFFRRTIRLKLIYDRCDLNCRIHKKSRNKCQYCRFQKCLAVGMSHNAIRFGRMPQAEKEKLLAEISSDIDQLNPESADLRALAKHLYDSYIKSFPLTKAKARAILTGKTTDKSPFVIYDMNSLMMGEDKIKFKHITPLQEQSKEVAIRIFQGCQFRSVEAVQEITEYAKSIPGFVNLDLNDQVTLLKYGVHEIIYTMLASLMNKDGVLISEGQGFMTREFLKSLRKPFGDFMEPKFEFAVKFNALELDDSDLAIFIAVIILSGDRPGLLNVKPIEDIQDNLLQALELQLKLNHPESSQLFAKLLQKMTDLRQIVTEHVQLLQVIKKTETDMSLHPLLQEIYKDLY
Sequence of guinea pig Sigma Receptor, Non-selective Binding, SIGMAR1 (gene 100135589) (Q60492 whole entry, looked up): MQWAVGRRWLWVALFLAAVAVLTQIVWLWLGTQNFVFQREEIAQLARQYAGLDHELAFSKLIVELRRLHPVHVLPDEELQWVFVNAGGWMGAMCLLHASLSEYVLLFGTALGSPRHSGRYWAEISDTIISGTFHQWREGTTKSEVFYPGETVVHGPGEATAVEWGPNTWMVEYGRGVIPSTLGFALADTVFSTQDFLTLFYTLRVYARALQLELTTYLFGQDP
Sequence of human Serotonin Transporter (SERT), SLC6A4 (gene 6532) (P31645 whole entry, looked up): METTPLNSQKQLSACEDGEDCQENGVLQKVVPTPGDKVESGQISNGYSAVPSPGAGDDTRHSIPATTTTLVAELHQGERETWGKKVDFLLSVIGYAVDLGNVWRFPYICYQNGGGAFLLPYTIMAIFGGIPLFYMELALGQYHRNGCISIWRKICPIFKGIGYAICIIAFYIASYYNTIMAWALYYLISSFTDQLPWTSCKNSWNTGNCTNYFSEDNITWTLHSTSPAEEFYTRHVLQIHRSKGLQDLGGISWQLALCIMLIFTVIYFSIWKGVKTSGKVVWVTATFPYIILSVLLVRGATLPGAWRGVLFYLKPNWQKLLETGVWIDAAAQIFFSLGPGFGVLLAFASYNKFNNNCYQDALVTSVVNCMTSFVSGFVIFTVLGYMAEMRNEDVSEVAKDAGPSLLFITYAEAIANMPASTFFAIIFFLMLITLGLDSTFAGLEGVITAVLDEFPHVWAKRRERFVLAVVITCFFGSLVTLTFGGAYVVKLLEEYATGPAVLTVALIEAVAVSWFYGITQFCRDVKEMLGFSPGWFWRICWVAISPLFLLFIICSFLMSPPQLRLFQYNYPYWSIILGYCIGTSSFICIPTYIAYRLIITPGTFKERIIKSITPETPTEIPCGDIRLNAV
Sequence of rat Serotonin Transporter (SERT), Slc6a4 (gene 25553) (P31652 whole entry, looked up): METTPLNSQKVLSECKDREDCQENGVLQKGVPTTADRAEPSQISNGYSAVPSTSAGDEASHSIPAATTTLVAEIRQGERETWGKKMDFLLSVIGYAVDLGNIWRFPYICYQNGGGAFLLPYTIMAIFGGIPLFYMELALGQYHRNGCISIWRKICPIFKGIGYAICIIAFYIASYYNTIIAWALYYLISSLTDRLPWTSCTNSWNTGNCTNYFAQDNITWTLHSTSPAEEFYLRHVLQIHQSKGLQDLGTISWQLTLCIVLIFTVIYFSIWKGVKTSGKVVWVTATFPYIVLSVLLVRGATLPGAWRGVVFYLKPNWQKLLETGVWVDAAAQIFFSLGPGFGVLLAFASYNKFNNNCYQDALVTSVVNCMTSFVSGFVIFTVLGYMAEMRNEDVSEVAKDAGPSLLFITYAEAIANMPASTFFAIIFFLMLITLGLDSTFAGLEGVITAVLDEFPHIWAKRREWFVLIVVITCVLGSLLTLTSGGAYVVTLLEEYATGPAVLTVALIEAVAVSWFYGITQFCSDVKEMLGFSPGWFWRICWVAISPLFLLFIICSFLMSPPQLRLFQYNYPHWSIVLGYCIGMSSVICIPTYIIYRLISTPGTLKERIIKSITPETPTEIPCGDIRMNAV
Sequence of human Dopamine Transporter (DAT), SLC6A3 (gene 6531) (Q01959 whole entry, looked up): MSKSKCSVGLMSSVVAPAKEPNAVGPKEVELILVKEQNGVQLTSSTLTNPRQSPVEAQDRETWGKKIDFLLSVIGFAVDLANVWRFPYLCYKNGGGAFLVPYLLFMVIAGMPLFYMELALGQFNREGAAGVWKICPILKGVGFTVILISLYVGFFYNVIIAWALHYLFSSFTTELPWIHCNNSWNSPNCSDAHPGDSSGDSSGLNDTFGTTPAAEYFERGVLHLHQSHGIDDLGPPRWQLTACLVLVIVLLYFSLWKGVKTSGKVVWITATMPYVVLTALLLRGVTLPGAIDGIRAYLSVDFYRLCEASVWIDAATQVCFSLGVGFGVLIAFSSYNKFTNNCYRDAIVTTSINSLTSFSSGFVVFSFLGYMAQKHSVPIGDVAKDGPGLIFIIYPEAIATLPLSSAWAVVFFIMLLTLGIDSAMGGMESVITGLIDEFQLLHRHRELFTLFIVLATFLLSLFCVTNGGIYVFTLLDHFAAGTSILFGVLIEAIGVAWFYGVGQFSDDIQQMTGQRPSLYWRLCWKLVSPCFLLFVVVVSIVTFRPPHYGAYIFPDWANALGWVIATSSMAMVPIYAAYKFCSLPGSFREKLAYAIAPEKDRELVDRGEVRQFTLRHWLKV
Sequence of human Norepinephrine Transporter (NET), SLC6A2 (gene 6530) (P23975 whole entry, looked up): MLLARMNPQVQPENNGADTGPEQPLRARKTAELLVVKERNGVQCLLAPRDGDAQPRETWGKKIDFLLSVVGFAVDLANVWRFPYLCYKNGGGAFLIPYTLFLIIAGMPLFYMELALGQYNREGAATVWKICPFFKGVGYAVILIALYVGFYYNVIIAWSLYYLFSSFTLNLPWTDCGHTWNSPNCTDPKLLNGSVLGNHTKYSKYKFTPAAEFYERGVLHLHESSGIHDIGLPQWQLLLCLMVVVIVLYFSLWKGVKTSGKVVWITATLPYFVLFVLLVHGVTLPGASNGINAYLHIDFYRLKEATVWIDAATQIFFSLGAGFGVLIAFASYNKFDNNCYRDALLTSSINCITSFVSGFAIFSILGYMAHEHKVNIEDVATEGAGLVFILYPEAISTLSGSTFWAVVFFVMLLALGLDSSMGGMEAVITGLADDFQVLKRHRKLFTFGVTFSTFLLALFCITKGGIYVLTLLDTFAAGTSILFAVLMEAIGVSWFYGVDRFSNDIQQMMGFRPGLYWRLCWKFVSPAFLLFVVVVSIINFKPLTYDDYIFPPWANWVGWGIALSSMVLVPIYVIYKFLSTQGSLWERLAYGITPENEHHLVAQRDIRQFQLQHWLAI
Sequence of rat Androgen Receptor (AR), Ar (gene 24208) (P15207 whole entry, looked up): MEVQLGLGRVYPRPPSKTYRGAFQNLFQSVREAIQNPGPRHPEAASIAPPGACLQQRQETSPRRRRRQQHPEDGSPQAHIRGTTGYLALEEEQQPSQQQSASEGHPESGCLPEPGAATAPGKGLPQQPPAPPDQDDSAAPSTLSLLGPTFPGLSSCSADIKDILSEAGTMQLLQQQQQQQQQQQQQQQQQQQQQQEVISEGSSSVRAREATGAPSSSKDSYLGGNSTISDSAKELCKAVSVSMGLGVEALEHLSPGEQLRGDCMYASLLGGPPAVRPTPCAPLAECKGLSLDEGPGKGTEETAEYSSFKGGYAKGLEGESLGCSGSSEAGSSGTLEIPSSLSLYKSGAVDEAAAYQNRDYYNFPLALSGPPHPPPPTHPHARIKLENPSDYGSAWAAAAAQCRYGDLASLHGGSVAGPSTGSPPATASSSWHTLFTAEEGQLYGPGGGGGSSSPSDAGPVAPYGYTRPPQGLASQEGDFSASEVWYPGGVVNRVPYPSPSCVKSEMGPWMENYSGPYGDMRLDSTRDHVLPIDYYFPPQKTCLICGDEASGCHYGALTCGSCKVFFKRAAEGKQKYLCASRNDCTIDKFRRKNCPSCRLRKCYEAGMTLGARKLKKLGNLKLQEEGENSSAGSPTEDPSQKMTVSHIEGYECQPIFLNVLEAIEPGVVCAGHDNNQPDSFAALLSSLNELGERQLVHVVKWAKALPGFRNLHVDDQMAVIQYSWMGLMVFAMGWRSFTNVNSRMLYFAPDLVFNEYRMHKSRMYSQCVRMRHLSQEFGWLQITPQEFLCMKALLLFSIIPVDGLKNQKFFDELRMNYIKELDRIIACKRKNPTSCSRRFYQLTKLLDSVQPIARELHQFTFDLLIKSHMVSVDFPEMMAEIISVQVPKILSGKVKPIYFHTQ

For `Cc1[nH]cnc1C[C@H]1CCc2c(C)c3ccccc3n2C1=O`, the AC50 is 10 µM (active) in experiment [1]; 12.7 µM (active) in experiment [2]; 8.03 µM (active) in experiment [3]; 8.58 µM (active) in experiment [4]; 11.6 µM (active) in experiment [5]; 7.59 µM (active) in experiment [6]. Besides, the half-maximal activity concentration (AC50) in experiment [7] is 7.21 µM (active).

`CCCN(C1CCN(C(=O)C2CCNCC2)CC1)[C@@H]1CCc2ccc(OC)cc2C1`: the figures for the AC50 in experiment [1], in [3] and in experiment [6] were 7.69 µM (active), 10.3 µM (active) and 3.7 µM (active), respectively.

On to `COc1ccc(-n2nc(C(F)F)cc2-c2ccc(S(C)=O)cc2)cc1` (configuration not stated), for which the AC50 in experiment [8] is 33.2 µM (active). The compound was classed as inactive in [9].

Regarding `COc1cccc(-c2ccc(/C=C\CN3CCCCCC3)cc2Cl)c1`, the half-maximal activity concentration (AC50) is 0.0104 µM (active) in experiment [1]; 14.5 µM (active) in experiment [2]; 9.83 µM (active) in experiment [4]; 5.87 µM (active) in experiment [5]; 2.67 µM (active) in experiment [7]. The result in experiment [9] and in [6] was inactive.

With `O=C(O)CC(O)C(=O)O` (configuration not stated), the AC50 in experiment [1] is 14.8 µM (active); in [2], 5.6 µM (active); in experiment [5], 4.96 µM (active).

As for `CCCCCCc1ccc(O)cc1O`, the compound was called inactive in [8] and in experiment [6]. Further, the figures for the AC50 in experiment [9], in experiment [5] and in experiment [7] were 25 µM (active), 10 µM (active) and 12.8 µM (active), respectively.

Regarding `Fc1ccccc1[C@@H](F)COC1CCC(Nc2ncnc3[nH]ncc23)CC1` (some centres not stated), the AC50 in experiment [8] was 5.08 µM (active); in [6], 2.48 µM (active).

Regarding `O=C(O)c1cccc(N(Cc2cccnc2)c2ccc(OC(F)F)c(OC(F)F)c2)c1`, the outcome in experiment [10] was inactive. Besides, the AC50 in [9] is 25 µM (active).

Consider `O=C(O)c1cccc(Oc2ccccc2)c1`, for which the result in experiment [8], in experiment [9] and in experiment [7] was inactive.

On to `O=C(O)CCN(C1(C(=O)NO)CCCC1)S(=O)(=O)c1ccc(Oc2ccc(F)cc2)cc1`, for which the call in experiment [1] was inactive.

For `CCOC(=O)c1ccc(C2CCC(NC[C@H](O)COc3ccc(O)c(NS(C)(=O)=O)c3)CC2)cc1` (some centres not stated), the AC50 in experiment [2] was 8.87 µM (active); in experiment [3], 14.9 µM (active); in [4], 7.29 µM (active); in [5], 0.321 µM (active); in [6], 1.71 µM (active); in experiment [7], 1.01 µM (active). Besides, in [9], the compound was classed as inactive.
